{"source": "PubChem BioAssay (NCATS)", "note": "Results filed as inconclusive are left out. Calls of active or inactive are those of the source. Calls come from the whole dose curve."}
{"target": "Peroxisome proliferator-activated receptor delta (Homo sapiens) (UniProt Q03181)", "sequence (Q03181 whole entry, looked up)": "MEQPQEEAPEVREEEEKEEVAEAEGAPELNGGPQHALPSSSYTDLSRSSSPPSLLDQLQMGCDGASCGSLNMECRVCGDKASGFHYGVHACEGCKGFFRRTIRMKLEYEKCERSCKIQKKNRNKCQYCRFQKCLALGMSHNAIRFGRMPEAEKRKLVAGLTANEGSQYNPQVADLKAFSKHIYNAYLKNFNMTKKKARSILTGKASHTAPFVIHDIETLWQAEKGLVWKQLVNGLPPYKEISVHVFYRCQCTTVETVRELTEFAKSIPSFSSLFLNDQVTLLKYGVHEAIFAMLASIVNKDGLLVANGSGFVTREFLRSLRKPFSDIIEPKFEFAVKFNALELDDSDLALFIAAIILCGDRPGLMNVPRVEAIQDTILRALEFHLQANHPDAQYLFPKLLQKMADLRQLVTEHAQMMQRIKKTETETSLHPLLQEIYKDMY", "experiment": "qHTS assay for small molecule agonists of peroxisome proliferator-activated receptor delta signaling (AID 588534)", "conditions": "HEK293T PPARdelta-UAS-bla, beta-lactamase ratio, 18 h; series mostly up to 76.7 µM", "method_in_brief": "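EC50 and efficacy values derive from Hill fits of a concentration series in a beta-lactamase reporter cell assay. Exposure is 18 hrs at 37 C, with CCF4 fluorescence as the readout.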"}
{"smiles": "CC1(C)C(=O)N(Br)C(=O)N1Cl", "outcome": "inactive"}
{"smiles": "O=[N+]([O-])c1c(Cl)cc(Cl)cc1Cl", "outcome": "inactive"}
{"smiles": "CC1=CC(=O)CC(C)(C)C1", "outcome": "inactive"}
{"smiles": "O=Cc1c(Cl)cccc1Cl", "outcome": "inactive"}
{"smiles": "CC1(C)CC(OC(=O)CCCCCCCCC(=O)OC2CC(C)(C)NC(C)(C)C2)CC(C)(C)N1", "outcome": "inactive"}
{"smiles": "NCCCCCCN", "outcome": "inactive"}
{"smiles": "CC(O)COC(C)(C)C", "note": "(centres undefined)", "outcome": "inactive"}
{"smiles": "CCCCCCN", "outcome": "inactive"}
{"smiles": "O=C(O)c1ccc(C(=O)O)cc1", "outcome": "inactive"}
{"smiles": "CCOCC(=O)O", "outcome": "inactive"}
{"smiles": "OC1CCCC1", "outcome": "inactive"}
{"smiles": "NC(=O)c1ccccc1[N+](=O)[O-]", "outcome": "inactive"}
{"smiles": "Cc1ccc2ncccc2c1", "outcome": "inactive"}
{"smiles": "OCCNCCO", "outcome": "inactive"}
{"smiles": "C=C(C#N)C(=O)OCC", "outcome": "inactive"}
{"smiles": "O=C(O[C@@H](C(=O)O)[C@@H](OC(=O)c1ccccc1)C(=O)O)c1ccccc1", "outcome": "inactive"}
{"smiles": "O=CC(=O)c1ccccc1", "outcome": "inactive"}
{"smiles": "O=NO", "outcome": "inactive"}
{"smiles": "CCCCCCCCC(=O)O", "outcome": "inactive"}
{"smiles": "CCOC(=O)COc1cc(-n2ncc(C(F)(F)F)c(C)c2=O)c(F)cc1Cl", "outcome": "inactive"}
{"smiles": "Cc1ccc2c(c1)C(=O)OC2=O", "outcome": "inactive"}
{"smiles": "CCCCCCCCCCCCCCC(=O)OC", "outcome": "inactive"}
{"smiles": "CS(=O)(=O)c1ccc(Cl)cc1", "outcome": "inactive"}
{"smiles": "CCCCCCCCC/C=C/CC1CC(=O)OC1=O", "note": "(centres undefined)", "outcome": "inactive"}
{"smiles": "CCC(C)(C)C(=O)O", "outcome": "inactive"}
{"smiles": "CO[Si](CCCNCCN)(OC)OC", "outcome": "inactive"}
{"smiles": "CC1CCC(C(C)C)C(O)C1", "note": "(centres undefined)", "outcome": "inactive"}
{"smiles": "CC(C)(C)OCC1CO1", "note": "(centres undefined)", "outcome": "inactive"}
{"smiles": "CCOC(=O)OCC", "outcome": "inactive"}
{"smiles": "CC1(C)CC(NCCCCCCNC2CC(C)(C)NC(C)(C)C2)CC(C)(C)N1", "outcome": "inactive"}
{"smiles": "Fc1ccccc1", "outcome": "inactive"}
{"smiles": "CC(=O)c1ccc([N+](=O)[O-])cc1", "outcome": "inactive"}
{"smiles": "Cc1cc(C)c(N)c(Cl)c1", "outcome": "inactive"}
{"smiles": "Cc1ccc(S(=O)(=O)NCl)cc1", "outcome": "inactive"}
{"smiles": "C=C(C)C(=O)OCCC[Si](Cl)(Cl)Cl", "outcome": "inactive"}
{"smiles": "O=C(O)c1cccc(Cl)c1Cl", "outcome": "inactive"}
{"smiles": "COC(=O)c1cccc(C(=O)OC)c1", "outcome": "inactive"}
{"smiles": "CC(C)(O)CCC(C)(C)O", "outcome": "inactive"}
{"smiles": "CCc1ccccc1", "outcome": "inactive"}
